Rows were chosen to be rich in hits. Some 8% of all compounds tested hit in one or more screens of this group.
HCMV antiviral = blocks human cytomegalovirus replication. activity change, negative = inhibition, % at 57.5 µM. 4.5% of 410,000 active. HFF cells, HCMV-luciferase reporter, 72 h; stronger effect = lower value; in the data active = activity change below about -60%; inconclusive = no clear call, values can overlap the other calls; inactive = above about -39%
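Cell-based, HFFs, 1000 cells/well, 16 h 37C; cpds in DMSO + HCMV-luc, MOI 1 PFU/cell; 72 h 37C; OneGlo luminescence after 5 min RT; norm. to buffer vs Salinomycin 10uM.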
FMDV antiviral = foot and mouth disease virus antiviral activity; FMDV antiviral cell-based qHTS; Potency, µM (highest dose often 57.9 µM), usual class: inhibitors; 1.2% of 410,000 active; AID 1159524; calls by dose curve; tested in HEK293T cells; also: read-out not given here; nearly all actives have a fitted effect of over 45% in size
SARS PLpro yeast = blocks SARS-CoV papain-like protease in a yeast assay | 0.19% of 330,000 active | S. cerevisiae expressing SARS-CoV PLpro, growth rescue | AID 485353 | Potency, µM (doses to about 32.9 µM), usual class: activators; calls by dose curve; also: nearly all actives have a fitted effect of over 55% in size
HCV inhibitor = inhibitors of hepatitis C virus infection. Huh7.5.1 HCVcc-Cre infection, luciferase reporter, 44 h. Potency, µM (doses to about 41.8 µM), usual class: inhibitors. 3.4% of 340,000 active. AID 651820; active = well fitted inhibition curve with a large enough effect; inconclusive = small, poorly fitted or top-dose-only effect, or another doubt; inactive = no such curve, though single readings can be large or run the other way
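Infectious HCV cell culture screen: compound-treated cells (1,000/well, pre-plated 4 h) are infected with HCVcc-Cre at roughly 0.5 moi and grown 44 h. Infection is quantified by luciferase signal after 15 min substrate incubation at room temperature.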
MARV entry inh = inhibitors of Marburg virus binding or cell entry | Marburg virus pseudotyped entry inhibition, cell reporter | Potency, µM (top dose mostly 37.8 µM), actives largely listed as inhibitors | AID 540276 | 1.8% of 300,000 active; calls by dose curve; tested in HEK293 cells
Lassa entry inh = inhibitors of Lassa virus binding or cell entry; Potency, µM (series often up to 37.9 µM), hits mostly inhibitors; Lassa virus pseudotype entry inhibition, cell reporter; 1.2% of 300,000 active; calls by dose curve; tested in HEK293 cells; also: nearly all actives have a fitted effect of over 50% in size
Numbers stand for hits; 0 = inactive; ? = inconclusive; - = not tested or not shown; [ ] = another dose, or the depositor's remark.

SMILES	HCMV antiviral	FMDV antiviral	SARS PLpro yeast	HCV inhibitor	MARV entry inh	Lassa entry inh
CC(C)(C)n1ncc2c(=O)n(Cc3ccc(Cl)c(Cl)c3)cnc21	0	0	0	0	0	0
O=C(COc1ccc(Cl)cc1Cl)Nc1ccc(Cl)cn1	0	-	0	0	?	?
COc1ccccc1-c1ccc(Nc2cccc(C(C)=O)c2)nn1	0	0	0	7.9µM	0	0
Cc1ccc(NC(=O)Cn2cc(C(=O)C3CCCCC3)c3ccccc32)c(C)c1	0	0	-	-	?	0
COc1ccc(-c2nc3scc(CCNS(=O)(=O)c4ccc(Oc5ccccc5)cc4)n3n2)cc1OC	-72	0	-	-	-	?
O=C(CN1C(=O)c2cccc3cccc1c23)Nc1ccccc1C(=O)NCc1ccco1	-61.1	0	-	0	?	?
CCOC(=O)c1c(C)[nH]c(CCC(=O)NCc2cc(OC)c(OC)c(OC)c2)c1C	0	0	-	-	-	0
CCOc1ccc(-c2cc3nc(C4CCN(C(=O)OC(C)(C)C)CC4)c(C(=O)Nc4c(C)cccc4C)cn3n2)cc1	0	0	-	-	7.08µM	0
O=C(/C=C/c1ccco1)Nc1ccc(F)cc1	0	0	0	-	-	0
CC[C@H](C)[C@@H](CN[C@H](CCCCNC)CNC)NCC1CCCC1	?	0	0	0	-	-
Cc1cccc(OCC(=O)Nc2ccc(N3CCN(C(=O)c4ccccc4)CC3)cc2)c1C	0	14.1µM	0	?	0	0
Cc1ccc(NC(=O)c2cc3c(s2)CCC3)cc1S(=O)(=O)N1CCOCC1	-65	?	0	7.9µM	0	0
CCN(CC)CCCNC(=O)c1cc(Nc2ccc(OC)cc2OC)nc2ccccc12	0	0	0	0	-	-
Cc1ccc(C)c(N2CCN(C(=O)C34CC5CC(C3)CC(n3nnc(C)n3)(C5)C4)CC2)c1	0	?	0	17.8µM	?	?
O=C(CNc1cccc([N+](=O)[O-])c1)N/N=C/c1ccc(F)cc1	-62.8	0	0	0	?	0
Cc1cccc(NC2=Nc3ccccc3N3C2=Nc2c(c(C)nn2-c2ccccc2)C3c2ccc(O)c(O)c2)c1 (stereo not drawn)	-97.1	0	0	?	0	?
Cc1ccc(-c2csc(NC(=O)C3=COCCO3)n2)cc1	0	0	0	?	?	0
CCC(=O)OCC(=O)Nc1cc([N+](=O)[O-])ccc1OC	0	0	0	0	0	0
O=[N+]([O-])c1cccc(S(=O)(=O)Nc2nc3ccccc3nc2Nc2cccc(S(=O)(=O)N3CCCCC3)c2)c1	-100	?	0	10µM	-	-
CCOC(=O)[C@]12Cc3c(cc(OC)c(OC)c3OC)[C@H]1N(C)C(=O)c1cc(OC)ccc12	-100.9	10µM	-	-	-	-
CC(=O)Nc1ccc(S(=O)(=O)N2CCN(C(C)CCc3ccccc3)CC2)cc1 (stereo not drawn)	0	0	0	0	13µM	16µM
Cn1c(C=O)c(-c2ccc3c(c2)OCCO3)c2ccccc21	?	0	0	16µM	-	-
S=C(NCCc1ccccc1)Nc1ccc(Br)cn1	-102	0	0	0	0	0
CC(C)(C)OC(=O)CNC(=O)c1nc[nH]c1C(=O)NCc1ccc(CNC(=O)OC(C)(C)C)cc1	0	?	0	?	-	-
COc1ccc(-n2nnc3c(=O)n(CC(=O)NCC4CCCO4)cnc32)cc1 (stereo not drawn)	-102	0	0	0	0	0
SMILES	HCMV antiviral	FMDV antiviral	SARS PLpro yeast	HCV inhibitor	MARV entry inh	Lassa entry inh
Cc1ccc(/C=C/C(=O)NCCCN2CCN(CCCNC(=O)/C=C/c3ccc(C)cc3)CC2)cc1	0	0	0	?	?	0
Cc1ccc(C(=O)NNC(=O)COC(=O)COc2ccccc2C#N)cc1	0	0	0	0	-	-
COc1ccc(CC(N)c2csc(NC(=O)c3ccccc3)n2)cc1 (stereo not drawn)	0	0	-	-	-	-
NS(=O)(=O)c1ccc(Nc2nc(-c3cccc([N+](=O)[O-])c3)cs2)cc1	?	?	0	25.1µM	0	0
Cc1ccc(C(=O)NNC(=O)c2ccccc2O)cc1S(=O)(=O)N1CCCCC1	0	0	0	13µM	0	0
COc1ccc(S(=O)(=O)N2CCC(C(=O)N(C)Cc3ccc(C)o3)CC2)cc1OC	0	0	0	0	-	-
COc1cc(NCc2ccccc2)c2ncn(C(C)C)c2c1	0	0	0	10µM	-	-
Cc1nc(Nc2nc(CSc3ccc(Cl)cc3)cc(=O)[nH]2)nc2ccccc12	0	0	0	0	0	0
O=C(NCCc1ccccc1)N1c2ccccc2Sc2ccccc21	0	28µM	0	?	?	0
O=C(CN1CCN(Cc2ccc(Cl)cc2)C1=O)NCCCN1CCN(c2ccc(F)cc2)CC1	-75.4	?	0	10µM	13µM	0
Cc1cc2cc(C)c3nnc(SCc4ccccn4)n3c2cc1C	-65.0	0	0	?	0	0
CCCCCCCN(C(=O)CCl)c1ccccc1C	-82.9	?	0	?	0	0
CC1(C)N=C(SCC(=O)Nc2ccc(Cl)cc2)C(c2ccccc2)=N1	-80.3	0	0	?	?	0
COc1cc(NC(=O)c2c(F)c(F)c(OC)c(F)c2F)ccc1NC(=O)c1cccs1	0	0	0	?	0	?
COC(=O)C1CCCCN1C(=O)c1cc(COc2cccc3cnccc23)on1 (stereo not drawn)	-92.0	-	0	-	-	-
CCOc1ccc2nc(N/C(N)=N/C(=S)Nc3ccc(OC)cc3)nc(C)c2c1	0	0	0	?	-	-
O=S(=O)(Nc1ccc(C(O)(C(F)(F)F)C(F)(F)F)cc1)c1ccc(Cl)c2nonc12	-	35.5µM	-	-	-	-
COc1ccc(OC)c2sc(NC(=O)CCS(=O)(=O)c3ccccc3)nc12	0	0	-	?	-	-
Cc1cc(C)cc(NC(=O)C2CCCN(c3cnccn3)C2)c1 (stereo not drawn)	0	0	-	-	0	0
CC(O)CNc1nc2sc3c(c2c(=O)n1Cc1ccco1)CCCCC3 (stereo not drawn)	0	0	0	0	?	0
CCOc1ccc(CNC(=O)C(C)n2nc(C)c3c(C)n(-c4ccccc4)nc3c2=O)cc1 (stereo not drawn)	?	0	0	0	-	-
CC1Cc2ccccc2N1C(=O)c1ccc(N2CCCC2)c([N+](=O)[O-])c1 (stereo not drawn)	0	?	0	13µM	?	?
CCN(CC)S(=O)(=O)c1ccc2oc(C(=O)NCC3COc4ccccc4O3)c(C)c2c1 (stereo not drawn)	0	?	0	10µM	?	23µM
CCOCCCNC(=O)Cn1nc(C)n2c(cc3cc(C)ccc32)c1=O	0	0	-	-	0	-
CCOC(=O)c1sc2ccccc2c1S(=O)(=O)N1CCN(c2cccc(C)c2C)CC1	0	0	-	-	-	?
SMILES	HCMV antiviral	FMDV antiviral	SARS PLpro yeast	HCV inhibitor	MARV entry inh	Lassa entry inh
Cc1cnc(NC(=O)c2ccc(F)c(S(=O)(=O)N3CCOCC3)c2)s1	-105	0	0	?	0	0
O=C1C=C(c2ccc3cc[nH]c3c2)C[C@@H](c2ccc3c(c2)OCO3)C1	-	0	0	?	-	-
CCCNC(=O)c1ccc(C2SCC(=O)N2CCc2ccccc2)cc1 (stereo not drawn)	0	0	0	?	0	10µM
Cc1ccc(C(=O)NCc2ccc3c(c2)CCN3C(=O)c2ccc(C)cc2)cc1	-63.8	0	-	-	-	0
Cc1ccc(S(=O)(=O)N(C)C[C@H]2Oc3ccc(NC(=O)Nc4c(C)noc4C)cc3CC(=O)N([C@@H](C)CO)C[C@@H]2C)cc1	0	0	0	0	-	-
O=C(OCc1nnc(-c2ccccc2)o1)c1cn(-c2ccccc2)nc1-c1ccccc1	0	0	0	11.2µM	?	0
Cc1ccc(S(=O)(=O)Nc2cc3c(C(=O)OCc4ccccc4)c(C)oc3c3ccccc23)c(C)c1	0	0	-	-	0	0
O=C(O)CCC(=O)NNC(=O)COc1ccc(Cl)cc1Cl	-79	0	0	0	0	0
COCCNC(=O)C1CCCN(C(=O)c2ccnc(Cl)c2)CC1 (stereo not drawn)	-68.5	0	-	-	-	-
CSc1nnc(CCNC(=O)/C=C/c2cccc(F)c2)n1-c1ccc(F)cc1	-	0	-	-	-	-
CCN(CC)CCCNC(=O)c1cc(-c2ccccc2)c(N2CCCCC2)s1	0	?	0	6.3µM	?	16µM

Screens (PubChem BioAssay)
